# High-throughput results deposited in PubChem by ICCB-Longwood Screening Facility, Harvard Medical School.
# The full list was thinned out, with hits kept by preference.
# VACV E9 pol inh: inhibitors of vaccinia virus processive DNA synthesis (E9 polymerase); in vitro processive DNA synthesis, absorbance read-out; hits give low values; AID 493162; actives 0.94% (n = 46,000); normalized absorbance, % (no concentration beside the values); in the data active = normalized absorbance mostly below about 85%, no sharp cut-off; inactive = mostly above about 86%
# Hits are given with their value; - = inactive.
SMILES,VACV E9 pol inh
Cc1nn(-c2ccccc2)c2sc(C(=O)O)cc12,-
C/C=C/C(=O)OCc1ccc(Cl)cc1Cl,-
COC(=O)[C@@]1(O)CC2OC1(C)n1c3ccccc3c3c4c(c5c6ccccc6n2c5c31)C(=O)NC4 (stereo not given in full),-
O=S(=O)(c1ccccc1)c1cscc1NC(=S)Nc1ccccc1Cl,-
CN(C)CCOC(=O)c1ccc2[nH]c3c(c2c1)CSCC3,57.5
C=CCN1C(=O)/C(=C2\SC(=S)N(CCc3ccc(OC)cc3)C2=O)c2ccccc21,-
Cc1ccc(Cl)cc1NCN1C(=O)/C(=C/c2ccc(Br)cc2)NC1=S,-
CCOC(=O)c1cccc2c1-c1ccccc1/C2=N/O,-
CC(=O)Oc1ccc(C)cc1C(O)(C(F)(F)F)C(F)(F)F,-
CCOc1cccc2sc(NC(=O)CC)nc12,87
CN(C(=O)c1cc(=O)c2ccccc2o1)C1(c2ccccc2Cl)CCCCC1=O (stereo not given),-
CCOC(=O)c1cc(-c2ccccc2)nnc1Cl,-
O=C(NCc1ccc2[nH]c3c(c2c1)CCCC3)c1ccc(F)c(F)c1,-
CNCC(O)Cn1c2ccccc2c2ccccc21 (stereo not given),77.6
COC(=O)c1ccc(-n2c(C)ccc2C)cc1,-
CC1(C)C(=O)C2(C(=O)N3CCOCC3)CCC1C2 (stereo not given),-
CN(C(=O)c1cc2c(Cl)nc3ccccc3c2s1)C1CCCCC1,-
Cc1ccc(S(=O)(=O)Nc2ccc(Br)cc2C(NCC(=O)O)c2ccccc2)cc1 (stereo not given),68
COc1ccc(N=Cc2ccc(-c3ccc(OC)cc3)o2)cc1,-
Oc1ccc(Br)cc1C=NCC1CCCO1 (stereo not given),75
CC1(C)CC(=O)c2sc(NC(=O)/C=C/c3ccccc3)nc2C1,-
Nc1cccc(C2=NCCN2)c1,-
NC(CC(=O)O)C1CCCCC1 (stereo not given),-
Cc1nc(N)nc(SCc2ccccc2Cl)c1Cl,-
CCNC(=O)[C@@H]1O[C@H](n2cnc3c(N)ncnc32)[C@@H](O)[C@H]1O,-
SMILES,VACV E9 pol inh
Nc1ccccc1SCC(=O)N1CCc2ccccc21,79
OC(CN(Cc1ccccc1)Cc1ccccc1)Cn1c2ccccc2c2ccccc21 (stereo not given),-
CC(=O)N[C@@H](CC(C)C)C(=O)N[C@@H](CC(C)C)C(=O)N[C@H](C=O)CCCN=C(N)N,-
Cc1ccc2oc3ncc(C(=O)NC(C)(C)C)cc3c(=O)c2c1,-
CC(=O)Nc1ccc(Cl)c(Cl)c1,-
O=C(Nc1ccc(Br)cc1)C1(c2ccccc2)CCCC1,-
c1ccc(CCn2c3ccccc3c3nc4ccccc4nc32)cc1,-
CCOc1ccc(-c2nc3ccc(Br)cc3c(C(=O)O)c2C)cc1,-
Oc1ccccc1C=Nc1ccccc1O,-
Cc1cc(N=Cc2cc(Cl)cc(Cl)c2O)no1,56
CC1Cc2cc(S(=O)(=O)NCC3CCC(C(=O)Nc4ccccc4)CC3)ccc2N1C(=O)C1CC1 (stereo not given),-
COc1ccc2nc(C)cc(SCC(=O)c3ccc(Cl)cc3)c2c1,-
CN1CCC(N(C)C(=O)CSc2ccc3ccccc3c2)CC1,-
O=C1c2c(O)ccc(O)c2C(=O)c2c(NCCNCCO)ccc(NCCNCCO)c21,7.8
COc1ccc(N=Cc2ccc(Cl)cc2)cc1OC,-
N=C1c2ccccc2CN1c1ccc2c(c1)OCCO2,-
NCCCc1nc2ccc(Cc3ccc4nc(CCCN)[nH]c4c3)cc2[nH]1,-
Cc1nc(N=C(N)N)nc2ccccc12,-
N#Cc1ccc(CSc2nc(-c3cccs3)c3c(c2C(=O)O)CCCC3)cc1,-
O=C(c1ccc(S(=O)(=O)N2CCCCC2)cc1)N1CCN(c2cccc(Cl)c2)CC1,-
Cc1cccc(NC(=O)CCCN2C(=O)/C(=C/c3cccs3)SC2=S)c1C,-
COc1ccc(Nc2nc(N3CCN(C)CC3)nc3ccccc23)c(OC)c1,52.7
COC(=O)/C(=C/c1ccc(OC(F)(F)F)cc1)NC(=O)c1ccccc1,-
Cc1ccc(S(=O)(=O)c2ccc(NN)cc2)cc1,-
CCN(CC)CCCC(C)Nc1c2ccc(Cl)cc2nc2ccc(OC)cc12 (stereo not given),14.6
SMILES,VACV E9 pol inh
Cc1cc(C)nc(/N=C/c2c(O)c3ccccc3oc2=O)n1,-
OC(COc1ccc(Br)cc1Br)C[N+]1(Cc2ccccc2)CCOCC1 (stereo not given),-
CCC(C)(C)C(=O)Nc1nnc(C(F)(F)F)s1,-
COc1ccc(OC)c(N=Cc2cc(I)cc(C)c2O)c1,-
Cc1cc(C(=O)OCCN2CCN(C3=NS(=O)(=O)c4ccccc43)CC2)c2ccccc2n1,-
CC1CN(c2ccc(C(F)(F)F)cn2)CC(C)O1 (stereo not given),-
CCC(CO)NCC(O)Cn1c2ccccc2c2ccccc21 (stereo not given),79.8
CC1CCCN(CCCNC(=O)C2CCCN(c3ncnc4c3nc3n4CCCCC3)C2)C1 (stereo not given),-
COc1cc2ccc3c(CCN(C)C)cc(OC)c(OC)c3c2cc1OC,60.9
CCOC(=O)c1cnc2ccc(C(=O)OC)cc2c1NCCN(C)C,52
